According to the antibiotic and cytotoxicity screens of Wong et al. (2023):
About 3,300 (8.5%) of roughly 39,000 compounds were called active. This is one part of a sample in which actives are shown more often than they occur.

Test system: HepG2
Experiment: cytotoxicity call (relative viability < 0.9)
Conditions: 10 µM

Structure (SMILES)	cytotoxicity call
OC[C@@H](O)CN1CCN(c2ccccc2)CC1	inactive
C[C@@H]1CN([C@H](C)CO)C(=O)c2cc(NC(=O)Nc3ccccc3)ccc2O[C@H]1CN(C)Cc1ccc(-c2ccccc2)cc1	active
C[C@@H]1CN([C@H](C)CO)C(=O)c2cccc(NC(=O)Nc3ccc(C(F)(F)F)cc3)c2O[C@@H]1CN(C)S(C)(=O)=O	inactive
C[C@H](CO)N1C[C@H](C)[C@H](CN(C)Cc2ccc(Oc3ccccc3)cc2)Oc2c(NS(=O)(=O)c3ccc(F)cc3)cccc2C1=O	inactive
C[C@@H]1CN([C@H](C)CO)C(=O)c2cc(NC(=O)Nc3ccc(C(F)(F)F)cc3)ccc2O[C@@H](C)CCCCO[C@@H]1CN(C)Cc1ccncc1	active
CC(C)NC(=O)N(C)C[C@@H]1Oc2c(NC(=O)C3CCCCC3)cccc2C(=O)N([C@H](C)CO)C[C@H]1C	inactive
C[C@H](CO)N1C[C@H](C)[C@@H](CN(C)CC2CCCCC2)OCCCC[C@H](C)Oc2ccc(NC(=O)Cc3ccccc3)cc2C1=O	inactive
Cc1noc(C)c1S(=O)(=O)Nc1ccc2c(c1)C(=O)N([C@@H](C)CO)C[C@H](C)[C@@H](CN(C)C(=O)NC(C)C)O2	inactive
C[C@@H]1CCCCO[C@@H](CN(C)Cc2ccc3c(c2)OCO3)[C@H](C)CN([C@H](C)CO)C(=O)c2cc(NC(=O)Nc3ccc(C(F)(F)F)cc3)ccc2O1	active
Cc1c[nH]c2ccccc12	inactive
COc1cccc(CNC(=O)C[C@@H]2C=C[C@H](NC(=O)C3CCOCC3)[C@H](CO)O2)c1	inactive
OCCN1CCN(CCCN2c3ccccc3Sc3ccc(Cl)cc32)CC1	active
C[C@@H]1CN([C@H](C)CO)C(=O)c2cc(NC(=O)CCCN(C)C)ccc2O[C@H]1CN(C)Cc1ccc(Oc2ccccc2)cc1	active
CCS(=O)(=O)Nc1ccc2c(c1)C(=O)N(C)[C@@H]1CC[C@@H](CC(=O)N[C@H]3CCN(Cc4ccccc4)C3)O[C@@H]1CO2	inactive
C[C@@H]1CN([C@H](C)CO)C(=O)Cc2cc(NC(=O)NC3CCCCC3)ccc2O[C@@H]1CN(C)Cc1ccc(Cl)c(Cl)c1	active
C[C@@H]1CN([C@H](C)CO)C(=O)c2cc(NS(=O)(=O)c3ccc(Cl)cc3)ccc2O[C@@H]1CN(C)C(=O)Nc1ccc(C(F)(F)F)cc1	active
c1nc2c(c(N3CCOCC3)n1)CCNCC2	inactive
C[C@@H]1CN([C@@H](C)CO)C(=O)c2cc(NC(=O)Nc3ccc(C(F)(F)F)cc3)ccc2O[C@@H](C)CCCCO[C@@H]1CN(C)S(=O)(=O)c1cccs1	inactive
C[C@@H]1CN([C@H](C)CO)C(=O)c2cc(NC(=O)C3CCCCC3)ccc2O[C@@H](C)CCCCO[C@H]1CN(C)C(=O)C1CCCCC1	inactive
C[C@@H]1CN([C@H](C)CO)C(=O)CCCn2nncc2CO[C@@H]1CN(C)C(=O)CCCN(C)C	inactive
C[C@@H]1CCCCO[C@H](CN(C)C(=O)C2CCCCC2)[C@@H](C)CN([C@H](C)CO)C(=O)c2cc(NC(=O)NC3CCCCC3)ccc2O1	inactive
CC(C)NC(=O)Nc1ccc2c(c1)C(=O)N([C@H](C)CO)C[C@@H](C)[C@@H](CN(C)S(=O)(=O)c1ccc(Cl)cc1)O2	inactive
CC(C)NC(=O)Nc1ccc2c(c1)C(=O)N([C@@H](C)CO)C[C@@H](C)[C@@H](CN(C)C(=O)Nc1cccc3ccccc13)OCCCC[C@@H](C)O2	inactive

Structure (SMILES)	cytotoxicity call
C[C@H]1O[C@@H](OC[C@H]2O[C@@H](O[C@H]3CC[C@]4(C)[C@H]5CCC6=C(CC[C@@]7(C(=O)O[C@@H]8O[C@H](CO)[C@@H](O)[C@H](O)[C@H]8O[C@@H]8O[C@H](CO)[C@@H](O)[C@H](O)[C@H]8O)CCC(C)(C)C[C@@H]67)[C@]5(C)CC[C@H]4C3(C)C)[C@H](O)[C@@H](O)[C@@H]2O)[C@H](O)[C@@H](O)[C@@H]1O	inactive
COc1cccc(S(=O)(=O)Nc2ccc3c(c2)[C@@H]2C[C@@H](CC(=O)NCc4cccc(F)c4)O[C@H](CO)[C@@H]2O3)c1	inactive
C[C@@H]1CN([C@H](C)CO)C(=O)Cc2cc(NC(=O)C3CCCCC3)ccc2O[C@H]1CN(C)C(=O)Nc1cccc2ccccc12	inactive
C[C@H](CO)N1C[C@H](C)[C@@H](CN(C)Cc2ccc(Cl)c(Cl)c2)Oc2c(NS(=O)(=O)c3ccc(Cl)cc3)cccc2C1=O	inactive
C[C@@H]1CN([C@@H](C)CO)C(=O)c2cc(NC(=O)CCCN(C)C)ccc2O[C@H]1CN(C)S(=O)(=O)c1cccs1	inactive
COc1ccc(NC(=O)N(C)C[C@H]2OCCCC[C@H](C)Oc3ccc(NC(=O)Cc4ccccc4)cc3C(=O)N([C@@H](C)CO)C[C@H]2C)cc1	inactive
C[C@@H]1CN([C@H](C)CO)C(=O)c2cc(NC(=O)Nc3ccccc3)ccc2O[C@@H]1CN(C)Cc1ccc(Cl)c(Cl)c1	inactive
CCS(=O)(=O)N1C[C@]2(CN(C2)C(=O)Nc2ccc(cc2F)F)c2c(n(c3cc(ccc23)OC)C)[C@@H]1CO	inactive
Cc1ccc(S(=O)(=O)N(C)C[C@H]2OCCCC[C@@H](C)Oc3ccc(NC(=O)C4CCCCC4)cc3C(=O)N([C@@H](C)CO)C[C@H]2C)cc1	inactive
C[C@@H]1CN([C@@H](C)CO)C(=O)CCCn2cc(nn2)CO[C@@H]1CN(C)C(=O)Nc1cccc2ccccc12	inactive
CCOC(=O)[C@H]1CSCCN1	inactive
C[C@H](CO)N1C[C@H](C)[C@@H](CN(C)S(=O)(=O)c2cccs2)OCCCC[C@H](C)Oc2ccc(NS(=O)(=O)c3cn(C)cn3)cc2C1=O	inactive
COc1ccc(NC(=O)N(C)C[C@H]2OCCCC[C@H](C)Oc3ccc(NC(=O)C4CCCCC4)cc3C(=O)N([C@H](C)CO)C[C@@H]2C)cc1	inactive
COc1ccc([Si](C)(C)[C@@H]2[C@@H](CCO)O[C@]3(C(=O)N(Cc4ccc(N5C(=O)c6cccc7cccc5c67)cc4)c4ccccc43)[C@H]2C)cc1	active
COCC#Cc1cnc2c(c1)C(=O)N([C@@H](C)CO)C[C@@H](C)[C@@H](CN(C)C(=O)Nc1ccc(OC)cc1)O2	inactive
COc1ccc(C(=O)Nc2cccc(CN3C(=O)[C@@]4(O[C@@H](CC(=O)N(CCO)Cc5ccccc5)[C@H]([Si](C)(C)c5ccc(OC)cc5)[C@H]4C)c4ccccc43)c2)cc1	active
COc1ccc(S(=O)(=O)N(C)C[C@H]2Oc3ccc(NS(=O)(=O)c4ccc(F)cc4)cc3CC(=O)N([C@H](C)CO)C[C@H]2C)cc1	inactive
C[C@H]1CCCCO[C@H](CN(C)Cc2ccc(C(F)(F)F)cc2)[C@@H](C)CN([C@@H](C)CO)C(=O)c2cc(NS(=O)(=O)c3ccccc3)ccc2O1	inactive
CCS(=O)(=O)Nc1ccc2c(c1)C(=O)N(C)[C@H]1CC[C@H](CC(=O)N[C@@H]3CCN(Cc4ccccc4)C3)O[C@H]1CO2	inactive
C[C@H]1CN([C@@H](C)CO)C(=O)c2cc(C3=CCCC3)cnc2O[C@H]1CN(C)C(=O)Nc1ccc(C(F)(F)F)cc1	active
COc1ccc(NC(=O)N(C)C[C@H]2OCCCC[C@@H](C)Oc3ccc(NS(=O)(=O)c4c(C)noc4C)cc3C(=O)N([C@@H](C)CO)C[C@H]2C)cc1	inactive
Cc1ccc(S(=O)(=O)N[C@@H](Cc2ccccc2)C(=O)NCCCn2cc(CCC(=O)NO)nn2)cc1	inactive
C[C@@H]1CCCCO[C@H](CN(C)Cc2ccc3c(c2)OCO3)[C@@H](C)CN([C@@H](C)CO)C(=O)c2cc(NS(=O)(=O)c3ccc(F)cc3)ccc2O1	active
